This is a sample that favours compounds with a hit; in the whole collection about 7.9% have one here.
HT1080 IDH1KD tx: qHTS for induction of synthetic lethality in tumor cells producing 2HG: qHTS for the HT-1080-IDH1KD cell line | HT-1080 IDH1 knockdown viability, ATP luminescence, 48 h | Potency, µM (series often up to 46.1 µM), without a hit: at the highest dose activity, negative = toxicity, usual class: cytotoxic | hit rate 2% among 360,000 | AID 686971, 2013;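 also: 0% = DMSO wells and -100% = cell-free medium wells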
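Viability of IDH1-knockdown HT-1080 fibrosarcoma cells was assessed by CellTiter-Glo after 48 h at 37 °C with titrated compound; concentration-effect curves were classified by fit quality and response size.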
HT1080NT lethal: qHTS for induction of synthetic lethality in tumor cells producing 2HG: qHTS for the HT-1080-NT fibrosarcoma cell line; hit rate 1.6% among 360,000; HT-1080-NT fibrosarcoma viability, CellTiter-Glo ATP luminescence, 48 h; Potency, µM (titrated, usually from 46.1 µM), for inactives: top-dose activity, negative = less viability, actives largely listed as cytotoxic;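 also: NT is the 2HG producing partner of a matched IDH1 knockdown line; 0% = DMSO-treated cells and -100% = media-only wells without cells; nearly all actives have a fitted effect of over 55% in size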
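750 cells/well, RPMI + 5% FBS; 2 h settle, compound pin-transfer, 48 h at 37 degrees C. CellTiter-Glo 10 min RT, luminescence. Normalized to DMSO and media-only wells.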
SW480 rereplic: A quantitative high throughput screen for small molecules that induce DNA re-replication in SW480 colon adenocarcinoma cells | SW480 DNA re-replication, Hoechst DNA content imaging, 48 h | hit rate 1.8% among 340,000 | Potency, µM (highest dose often 46.1 µM), inactives show at the highest dose re-replication activation, actives largely listed as activators; also: % of control where 0% means no effect; nearly all actives have a fitted effect of over 55% in size
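250 cells/well; 23 nL cpd via pin tool; 48 hr, 37 C, 5% CO2; Hoechst 40 min; imager read of total nuclear intensity, ex 405/em 500-530 nm.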
KB-3-1 cytotox: qHTS assay for MDR1-selective chemotherapeutics: Primary screen using the parental adenocarcinoma cell KB-3-1; KB-3-1 viability, CellTiter-Glo ATP luminescence, 72 h; Potency, µM (titrated, usually from 46.1 µM), usual class: cytotoxic; hit rate 1.4% among 400,000; AID 1347075, 2019; also: % is scaled to controls: 0 for no effect and ±100 for the full control effect; nearly all actives have a fitted effect of over 60% in size
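Using CellTiter-Glo luminescence, growth of non-resistant KB-3-1 adenocarcinoma cells is assessed 72 h after pin-tool compound addition at 37 °C. Normalized responses across the concentration series yield fitted curves.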
MCF10A rereplic: A quantitative high throughput screen for small molecules that induce DNA re-replication in MCF 10a normal breast cells; MCF 10A DNA re-replication, Hoechst nuclear intensity, 48 h; AID 624296, 2012; hit rate 2.9% among 350,000; Potency, µM (titrated, usually from 46.1 µM), without a hit: at the top dose activity, positive = re-replication, usual class: activators; also: % of control where 0% means no effect; nearly all actives have a fitted effect of over 50% in size
KB-V1 MDR tox: qHTS assay for MDR1-selective chemotherapeutics: Primary screen using the drug-selected MDR subline cells KB-V1; KB-V1 MDR cells viability, CellTiter-Glo, 72 h; Potency, µM (highest dose often 46.1 µM), usual class: cytotoxic; hit rate 3.4% among 400,000; AID 1347076, 2019; also: % is scaled to controls: 0 for no effect and ±100 for the full control effect; nearly all actives have a fitted effect of over 60% in size
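Cytotoxicity toward P-gp-expressing KB-V1 cells was determined as loss of CellTiter-Glo luminescence after 72 h at 37 degrees C. Compounds were tested in quantitative HTS format across a concentration range, with curves fitted to normalized data.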
Numbers without * were called inactive; i = inactive; u = inconclusive; x = no result given; [ ] = another dose, or the depositor's remark. Calls follow the shape of the dose curve; as a rule, active = well fitted curve in the direction sought with a large enough effect; inconclusive = small, poorly fitted or top-dose-only effect, or another doubt; inactive = no such curve, though single readings can be large; an effect the other way counts as inactive or inconclusive. Potency is read from the fitted curve at half-maximal effect.

SMILES	HT1080 IDH1KD tx	HT1080NT lethal	SW480 rereplic	KB-3-1 cytotox	MCF10A rereplic	KB-V1 MDR tox
N#Cc1c(SC(C(=O)O)c2ccccc2)nc2c(c1-c1cccs1)CCCC2 (centres undefined)	-1.4%	-18.2%	8.1%	i	-12.1%	i
CCOC(=O)C[C@H]1c2cc(F)ccc2S(=O)(=O)N1Cc1cc(OC)c(OC)c(OC)c1	x	x	x	i	x	u
COc1ccc(CN(C)C(C)C(=O)Nc2ccc([N+](=O)[O-])cc2Cl)cc1OC (centres undefined)	-14.0%	-11.5%	u	i	17.8%	5.17µM*
CCOC(=O)c1cnc(-n2nc(C)cc2C)nc1Nc1ccc(C)cc1	1.5%	7.2%	-6.6%	i	6.0%	1.03µM*
Cc1c(Cl)cccc1NC(=O)Cn1nc(C(F)(F)F)c2c1CCC2	x	x	x	i	x	i
Cc1ccccc1NC(=O)CCCSc1nc2ccccc2s1	1.0%	-3.6%	0.3%	i	12.7%	14.6µM*
CN1CCC(OC(=O)Cc2ccc(Cl)cc2)CC1	6.9%	11.1%	14.6µM*	i	-2.4%	u
O=C(CCN1CCC(c2ccccc2)C1)c1ccc2c(c1)OCCO2 (centres undefined)	18.4µM*	4.61µM*	u	i	13.3µM*	i
Cc1ccc(NC(=O)c2ccnc(C(C)(C)C)c2)cc1	8.0%	12.2%	-2.1%	u	9.9%	i
CC(=O)Nc1ccc(/C=C/c2ccnc3ccccc23)cc1[N+](=O)[O-]	x	x	x	u	x	i
CCN(c1ccccc1)S(=O)(=O)c1ccc2c(c1)CC(C)N2C(=O)C1CC1 (centres undefined)	-5.4%	-1.9%	-1.6%	i	7.4%	i
O=S(Cc1ccc(Cl)cc1)CC(O)COCc1ccc(Cl)cc1 (centres undefined)	-21.0%	-4.0%	-7.4%	i	-10.4%	16.4µM*
Cc1nc2ccccc2c(=O)n1/N=C/c1c(O)ccc2ccccc12	u	u	2.91µM*	i	12.8%	i
O=C(N/N=C\c1cccc(Cl)c1)c1n[nH]c2c1CCCC2	-29.2%	-5.9%	-8.2%	i	u	i
Cc1ccc(CNC(=O)CCCn2c(=O)c3ccccc3n(CC(=O)Nc3ccc(C)cc3)c2=O)cc1	x	x	x	i	x	i
COCCn1c(=NC(=O)c2ccc(S(=O)(=O)N3CCCc4ccccc43)cc2)sc2cc(S(C)(=O)=O)ccc21	13.4%	5.1%	u	i	u	1.84µM*
O=C(NCCOc1ccccc1)c1ccc2c(c1)OCO2	5.6%	9.0%	-10.7%	i	0.4%	i
COC(=O)c1ccc(NC(=O)NCCn2nnc3cc(S(=O)(=O)N(C)C)ccc32)cc1	x	x	x	i	x	i
COc1ccc(C(=O)NCCn2cc(SCC(=O)NCCc3ccc(OC)c(OC)c3)c3ccccc32)cc1	x	x	x	i	x	i
CCN(CC)C(=O)C1=C(C)N(CCCOC)C(=O)C(CC(=O)NCc2cccs2)C1 (centres undefined)	9.8%	-8.1%	x	i	x	u
O=C(CN1CCC(n2nnc3cc(F)ccc32)CC1)NC1CC1	13.2%	8.5%	-4.0%	i	1.2%	u
CCc1ccc(NC(=O)c2ccc(NC(=O)C3CCCO3)cc2)cc1 (centres undefined)	-0.4%	-8.4%	-4.9%	i	2.6%	23.1µM*
CC(=O)Nc1ccc(-c2ccnc3c2CC(C(=O)Nc2ccc4c(c2)OCO4)O3)cc1 (centres undefined)	14.6µM*	u	x	u	x	u
O=c1[nH]cnc2cc(-c3ccccc3)sc12	1.1%	0.3%	-4.6%	16.4µM*	5.4%	6.51µM*
COc1cccc(NC(=O)C2CCC(CNS(=O)(=O)c3cccs3)CC2)c1 (centres undefined)	-7.6%	u	20.6µM*	u	u	i
SMILES	HT1080 IDH1KD tx	HT1080NT lethal	SW480 rereplic	KB-3-1 cytotox	MCF10A rereplic	KB-V1 MDR tox
CC/C(=N\Nc1ccccc1[N+](=O)[O-])c1ccc(O)cc1	20.6µM*	u	-5.2%	i	u	i
Cc1c(-c2ccccc2)sc2nc[nH]c(=S)c12	-10.6%	19.4%	-3.9%	u	2.8%	11.6µM*
CCCN1C(=O)/C(=C/c2ccc(C)o2)SC1=Nc1ccc(OCC)cc1	7.5%	12.6%	-4.7%	i	-3.9%	i
Nc1ccc2c(C(F)(F)F)cc(C(F)(F)F)nc2n1	-0.2%	0.6%	u	i	u	u
N=c1n(CCO)c2ccccc2n1CCOc1ccc(Cl)cc1Cl	u	20.6µM*	4.1%	u	u	i
CCOC(=O)c1cc(NC(=O)C2CCCO2)cc(C(=O)OCC)c1 (centres undefined)	0.6%	21.1%	-10.8%	i	0.7%	13µM*
O=P(OC1CCCCC1)(OC1CCCCC1)C(O)c1ccccc1 (centres undefined)	-23.9%	-3.3%	-11.3%	i	1.1%	9.2µM*
COC(=O)c1cnc(Nc2nc(C(N)c3ccccc3Cl)cs2)nc1C(F)(F)F (centres undefined)	u	u	x	i	x	i
Cc1ccc(C(NC(=O)C2CCN(CCCOc3ccccc3)CC2)c2ccccn2)cc1 (centres undefined)	u	u	x	i	x	i
CCCc1cc(=O)n2[nH]cc(-c3ccc(Cl)cc3)c2n1	u	u	18.4µM*	16.4µM*	u	7.31µM*
CCC(C(=O)Nc1c(C)cccc1C)n1c(-c2ccc(-c3ccccc3)cc2)nc2ccccc21 (centres undefined)	-15.3%	-7.6%	x	i	x	i
O=C(NCCN1C(=O)S/C(=C\c2ccc(Cl)c(Cl)c2)C1=O)c1cnccn1	-2.9%	-1.9%	1.5%	i	u	i
CCN(Cc1ccccc1)C(=O)c1c(-c2ccccc2Cl)noc1C	7.3%	-0.2%	-5.1%	i	-0.6%	i
COc1ccc(C(=O)NCCCN=C2NS(=O)(=O)c3ccccc32)cc1	-1.4%	2.2%	-5.9%	i	-5.3%	i
COCCCN=C1NN=C(c2cc(C)n(-c3ccccc3F)c2C)CS1	u	u	u	7.31µM*	u	i
CCCn1c(N)c(C(=O)CSc2n[nH]c(-c3ccc(C)cc3)n2)c(=O)[nH]c1=O	12.3%	0.4%	-4.0%	u	-0.4%	i
Cc1ccc(C(=O)NCC(c2ccc(F)cc2)N2CCOCC2)cc1S(=O)(=O)N1CCOCC1 (centres undefined)	-2.7%	-4.2%	-2.4%	i	7.1%	20.6µM*
Cc1cccnc1NC(=O)c1ccc([N+](=O)[O-])o1	15.6%	-1.4%	u	i	0.2%	i
